Rows were chosen to be rich in hits. Some 9.4% of all compounds tested hit in one or more screens of this group.
SARS PLP yeast = qHTS of Yeast-based Assay for SARS-CoV PLP. S. cerevisiae expressing SARS-CoV PLpro, growth rescue. Potency, µM (doses to about 32.9 µM), for inactives: at the highest dose activity, positive = growth rescue, actives largely listed as activators. 330,000 tested, 0.19% active. AID 485353, 2010; calls by dose curve; further: 0% is about no effect; nearly all actives have a fitted effect of over 55% in size
Pf growth 48h = Primary qHTS for delayed death inhibitors of the malarial parasite plastid, 48 hour incubation; P. falciparum luciferase growth in erythrocytes, 48 h; Potency, µM (doses to about 28.7 µM), for the others: top-dose activity change, negative = inhibition, actives largely listed as inhibitors; 310,000 tested, 5.9% active; further: on the % scale 0 is the no-effect control and ±100 the full control effect
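Parasite viability was followed by luminescence of a genomically integrated firefly luciferase. Cultures held 0.1% parasitemia at 2% hematocrit (final), incubated under 5% CO2 at 37 C.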
AMA1-RON2 inh = qHTS for Inhibitors of AMA1-RON; Towards Development of Antimalarial Drug Lead: Primary Screen | Plasmodium falciparum AMA1 (3D7) - RON2 peptide interaction | AlphaScreen AMA1-biotinylated RON2 peptide binding | Potency, µM (highest dose often 58.2 µM), without a hit: at the top dose activity change, negative = inhibition, actives largely listed as inhibitors | 360,000 tested, 0.2% active;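 further: 0% = vehicle wells and -100% = peptide control; nearly all actives have a fitted effect of over 45% in size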
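AMA1 (3D7) with his tag at 25 nM final met compounds first, then biotinylated RON2 peptide at 25 nM; detection used donor plus acceptor beads, 10 µg/mL apiece, read by AlphaScreen after 30 min at room temperature.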
Pf growth 96h = Primary qHTS for delayed death inhibitors of the malarial parasite plastid, 96 hour incubation. P. falciparum luciferase reporter growth, 96 h. Potency, µM (series often up to 28.7 µM), inactives show at the top dose activity change, negative = inhibition, actives largely listed as inhibitors. 320,000 tested, 6.9% active; further: on the % scale 0 is the no-effect control and ±100 the full control effect
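Delayed-death screen, second-generation endpoint: infected erythrocytes, 2% hematocrit, 0.05% parasitemia final; 96 hours at 37 C, 5% CO2; luciferase detection reagent; luminescence decrease equals reduced growth.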
The depositor's hits bear a star; [ ] = another dose, or the depositor's remark. Unless noted, the call rests on the fitted dose curve; in most records, active means well fitted curve in the direction sought with a large enough effect; inconclusive means small, poorly fitted or top-dose-only effect, or another doubt; inactive means no such curve, though single readings can be large; an effect the other way counts as inactive or inconclusive. Potency means the concentration at half of the fitted maximal effect.

What do the screens show for `O=c1c2cccc3c2c(nn1CN1CCOCC1)-c1ccccc1-3`?
SARS PLP yeast: -19%; Pf growth 48h: 46%; AMA1-RON2 inh: -5%; Pf growth 96h: inconclusive

What do the screens show for `CCOc1ccc2ncc(S(=O)(=O)c3ccccc3)c(N3CCN(c4ccc(OC)cc4)CC3)c2c1`?
SARS PLP yeast: 14%; Pf growth 48h: 8.3µM*; AMA1-RON2 inh: inconclusive; Pf growth 96h: 2.9µM*

Results for CCCOc1ccc(NC(=O)Cc2ccc(S(=O)(=O)N3CCOCC3)s2)cc1OCCC ?
SARS PLP yeast: -9%; Pf growth 48h: inconclusive; AMA1-RON2 inh: -18%; Pf growth 96h: inconclusive

What do the screens show for `O=C(Cn1c(=O)n(CCc2c[nH]c3ccccc23)c(=O)c2cccnc21)Nc1ccccc1F`?
SARS PLP yeast: 9%; Pf growth 48h: inconclusive; AMA1-RON2 inh: -9%; Pf growth 96h: -15%

Results for CC(C)C[C@H]1CNC(=O)C(=O)N1CC1CCN(CCC(C)(C)C)CC1 ?
AMA1-RON2 inh: -8%

What do the screens show for `CCOC(=O)CC(=O)CSc1ccc2nnc(-c3ccccc3)n2n1`?
SARS PLP yeast: -3%; Pf growth 48h: 3.7µM*; AMA1-RON2 inh: 8%; Pf growth 96h: inconclusive

What do the screens show for `CSc1nc(-c2ccccc2F)c(C#N)c(=O)n1C`?
SARS PLP yeast: 0%; Pf growth 48h: 22%; AMA1-RON2 inh: 5%; Pf growth 96h: 0%

Results for Cn1c(=O)c2c(nc(Br)n2Cc2ccc3ccccc3c2)n(C)c1=O ?
SARS PLP yeast: 10%; AMA1-RON2 inh: -11%; Pf growth 96h: 5.2µM*

What do the screens show for `O=C1CCCC2=C1C1O[C@](c3ccsc3)(Cc3c1ccc1ccccc31)O2`?
SARS PLP yeast: -12%[6.58 µM]; Pf growth 48h: inconclusive; Pf growth 96h: inconclusive

How did COc1ccc(CCNC(=O)C(=O)NCC2OCCN2S(=O)(=O)c2ccc(OC)c(OC)c2)cc1 (stereo not drawn) do in these assays?
SARS PLP yeast: -8%; Pf growth 48h: inconclusive; AMA1-RON2 inh: -5%; Pf growth 96h: inconclusive

What do the screens show for `Cc1cc(OCCN2CCOCC2)nc2ccccc12`?
SARS PLP yeast: 6%; Pf growth 48h: 62%; AMA1-RON2 inh: -3%; Pf growth 96h: 61%[5.75 µM]

Results for Cc1ccc(S(=O)(=O)NC(C)(C)CSc2nnc(Nc3ccccc3)s2)cc1 ?
SARS PLP yeast: -4%; AMA1-RON2 inh: -5%; Pf growth 96h: 12µM*

What do the screens show for `Cc1cc(C)nc(SCC(=O)Nc2nccs2)n1`?
SARS PLP yeast: -4%; Pf growth 48h: 25%; AMA1-RON2 inh: 0%; Pf growth 96h: 15%

What do the screens show for `CCOC(=O)c1c(C)n(C)c2ccc(O)c(CN(C)C)c12`?
SARS PLP yeast: -7%; Pf growth 48h: -7%; AMA1-RON2 inh: -2%; Pf growth 96h: 19%

How did c1ccc(N2CCN(c3ccccc3)C2c2ccncc2)cc1 do in these assays?
SARS PLP yeast: -15%; Pf growth 48h: 13µM*; AMA1-RON2 inh: -10%

How did CCOc1ccc(CCNC(=O)Cc2ccc(NC(=O)C3=C(C)OCCS3)cc2)cc1 do in these assays?
SARS PLP yeast: 5%; Pf growth 48h: 24%; AMA1-RON2 inh: -1%; Pf growth 96h: -38%

Results for CCN1/C(=C\C=C\C2=[N+](CC)c3ccccc3C2(C)C)C(C)(C)c2ccccc21 ?
SARS PLP yeast: -33%; AMA1-RON2 inh: 14µM*; Pf growth 96h: 0.15µM*

How did O=C(NCc1ccccn1)Nc1ccc(Cl)cc1Cl do in these assays?
SARS PLP yeast: -5%; Pf growth 48h: 67%; AMA1-RON2 inh: 93%; Pf growth 96h: inconclusive

How did O=C1c2ccc3c4c(ccc(c24)C(=O)N1c1cccc(O)c1)C(=O)N(c1cccc(O)c1)C3=O do in these assays?
SARS PLP yeast: 2%; Pf growth 48h: 1.9µM*; AMA1-RON2 inh: -3%; Pf growth 96h: 1µM*

How did Cc1ccc(-c2cc(C(=O)Nc3nccs3)c3ccccc3n2)c(C)c1 do in these assays?
SARS PLP yeast: -24%; Pf growth 48h: inconclusive; AMA1-RON2 inh: 8%[2.32 µM]; Pf growth 96h: 1.3µM*

What do the screens show for `CCc1nn(C(C)C(=O)Nc2cccc(C)c2C)c(=O)c2cc3occc3n12` (stereo not drawn)?
SARS PLP yeast: 9%; Pf growth 48h: 9.3µM*; AMA1-RON2 inh: 2%; Pf growth 96h: -11%

What do the screens show for `Cc1ccc2[nH]c(=O)c(CN(Cc3cccs3)Cc3nnnn3Cc3ccccc3)cc2c1`?
SARS PLP yeast: 0%; Pf growth 48h: 12µM*; AMA1-RON2 inh: -13%; Pf growth 96h: -13%

What do the screens show for `OCC1(CC2CCCCO2)CCN(C/C=C/c2ccccc2)CC1` (stereo not drawn)?
SARS PLP yeast: 1%; Pf growth 48h: 5.2µM*; AMA1-RON2 inh: 4%; Pf growth 96h: -15%

Results for CN(CC(=O)Nc1ccccc1Br)C(=O)CN(C)C1CCCCC1 ?
SARS PLP yeast: -4%; Pf growth 48h: -7%; AMA1-RON2 inh: 18%; Pf growth 96h: 16%

What do the screens show for `COc1ccc(NC(=O)COc2nsnc2N2CCCCC2)cc1`?
SARS PLP yeast: -7%; Pf growth 48h: 7%; AMA1-RON2 inh: 3%; Pf growth 96h: inconclusive

How did COc1ccc(F)c(CN2CCC(N3CCC(C(=O)N4CCOCC4)CC3)CC2)c1 do in these assays?
SARS PLP yeast: 0%; Pf growth 48h: 3%; AMA1-RON2 inh: -10%; Pf growth 96h: 22%

Results for CC[C@@]1(C(=O)OC)N[C@H](CN(C)C(=O)c2ccccc2)[C@@H]2C(=O)N(Cc3ccccc3)C(=O)[C@@H]21 ?
SARS PLP yeast: 4%; AMA1-RON2 inh: -1%

Results for CC(C)(C)c1ccc(C(=O)CCCSC2=C(C#N)C(c3ccco3)C3=C(CCCC3=O)N2)cc1 (stereo not drawn) ?
SARS PLP yeast: 11%; Pf growth 48h: 6.6µM*; AMA1-RON2 inh: -5%; Pf growth 96h: 20%

Results for Cc1ccccc1Nc1nc(-c2sc(NC(=O)c3cccc(Cl)c3)nc2C)cs1 ?
SARS PLP yeast: -1%; Pf growth 48h: inconclusive; Pf growth 96h: inconclusive

Results for COc1cc(-c2nc3c[n+](CC(=O)c4ccccc4)ccc3n2C)cc(OC)c1OC ?
SARS PLP yeast: 1%; Pf growth 48h: 7.4µM*; AMA1-RON2 inh: 10%[2.32 µM]; Pf growth 96h: -13%

What do the screens show for `CCOC(=O)c1ccc(NC2c3ccccc3C(=O)N2c2ccccn2)cc1` (stereo not drawn)?
SARS PLP yeast: 0%; AMA1-RON2 inh: 13%; Pf growth 96h: 10µM*

How did Cc1onc(-c2c(Cl)cccc2Cl)c1C(=O)N1CCOCC1 do in these assays?
SARS PLP yeast: 2%; Pf growth 48h: -4%; AMA1-RON2 inh: -5%; Pf growth 96h: 19%

What do the screens show for `O=C(C1CC1)N1CCN=C1SCc1ccccc1`?
SARS PLP yeast: 0%; Pf growth 48h: -5%; AMA1-RON2 inh: 15%; Pf growth 96h: 70%

Assay outcomes from PubChem.
